Source: PubChem BioAssay AID1851 (National Center for Advancing Translational Sciences (NCATS), 2009)
Screen size: about 16,000 compounds; about 5,800 (36%) were called active. Inconclusive results (about 23%) are left out. The list shows a part of the results. Values without a mark were called inactive. The call rests on the fitted dose curve; in most records, active means well fitted curve in the direction sought with a large enough effect; inconclusive means small, poorly fitted or top-dose-only effect, or effect the other way; inactive means no such curve, though single readings can be large or run the other way.
On the % scale 0 is the no-effect control and ±100 the full control effect.

What follows are molecules tested against Cytochrome P450 2C19 (Homo sapiens) (UniProt P33261) (assay: Cytochrome panel assay with activity outcomes). Settings: recombinant CYP, pro-luciferin dealkylation, luminescence, p450-cyp2c19; series mostly up to 57.1 µM; activity, negative = inhibition: at the top concentration.
Chain of Cytochrome P450 2C19 (Homo sapiens) (P33261 whole entry, looked up): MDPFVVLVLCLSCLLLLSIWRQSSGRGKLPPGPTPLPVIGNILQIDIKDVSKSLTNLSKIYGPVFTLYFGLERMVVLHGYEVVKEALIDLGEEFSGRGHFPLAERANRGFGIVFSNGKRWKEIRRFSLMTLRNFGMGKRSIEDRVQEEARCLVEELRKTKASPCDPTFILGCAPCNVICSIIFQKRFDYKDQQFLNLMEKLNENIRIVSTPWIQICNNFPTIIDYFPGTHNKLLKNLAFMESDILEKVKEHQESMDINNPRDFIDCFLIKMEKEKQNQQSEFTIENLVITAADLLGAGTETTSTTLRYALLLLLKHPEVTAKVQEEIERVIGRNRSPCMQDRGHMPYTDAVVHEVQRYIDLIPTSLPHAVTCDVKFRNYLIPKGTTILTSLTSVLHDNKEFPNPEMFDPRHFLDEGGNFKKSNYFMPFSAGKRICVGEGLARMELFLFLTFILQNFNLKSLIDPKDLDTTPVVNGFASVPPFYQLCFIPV
CCCc1ncc(C[n+]2ccccc2C)c(N)n1 gave an activity, negative = inhibition of 0.835% [at 25.6 µM].
In the case of N#Cc1c(-c2ccccc2)nc(-c2ccccc2)[nH]c1=O, the “activity, negative = inhibition” value was -24.4%.
In the case of Cc1ccc(CNC(=O)CCNS(=O)(=O)c2ccc3c(c2)c(=O)n(C)c(=O)n3C)cc1, the “activity, negative = inhibition” value was -15.8%.
Cc1cccc(C)c1NC(=O)/C(C#N)=C/c1cccs1 was tested, and the AC50 was 4.47 µM (active).
O=C1CCCC=C1[C@H](CCc1ccccc1)OC(=O)c1ccc(Br)cc1 was tested, and the AC50 was 1.58 µM (active).
With Cc1nc2cnc(N3CCN(C)CC3)nc2n(-c2ccccc2)c1=O the “activity, negative = inhibition” value was -19.9%.
In the case of Cc1ccccc1-c1cncnc1NCc1cccnc1, the AC50 was 0.398 µM (active).
With COc1ccccc1C1CC(c2c(-c3ccccc3)c3cc(Cl)ccc3[nH]c2=O)=NN1S(C)(=O)=O (configuration not stated) the AC50 was 3.16 µM (active).
For CN(C)Cc1ccccc1-c1cncnc1NCc1cccnc1, the “activity, negative = inhibition” value was -37%.
In the case of COc1ccc(-c2cc(C(F)(F)F)nc(N3CCOCC3)n2)cc1OC, the AC50 was 2.24 µM (active).
For CC(=O)N[C@@H](Cc1c[nH]c2ccccc12)C(=O)OCc1cc(C(F)(F)F)cc(C(F)(F)F)c1, the “activity, negative = inhibition” value was -35.8%.
COc1cc2nc(N3CCN(C(=O)OCc4ccccc4)[C@H](C(=O)NC(C)(C)C)C3)nc(N)c2cc1OC was tested, and the “activity, negative = inhibition” value was -23.6%.
CC(=O)OC[C@@H]1O[C@H](C/C=N\O[C@@H](C)CN2CCCc3nc(C)c(C)cc32)C=C[C@@H]1OC(C)=O showed an activity, negative = inhibition of 12.3% [at 11.4 µM].
In the case of COc1ccc2cc(C)c3nnc(SCC(=O)Nc4nc(-c5ccccc5)cs4)n3c2c1, the AC50 was 5.01 µM (active).
COC(=O)[C@@]1(Cc2ccccc2)[C@H]2c3cc(C(=O)N4CCCC4)n(Cc4ccc(O)c(OC)c4)c3C[C@H]2CN1C(=O)c1ccccc1 was tested, and the AC50 was 0.501 µM (active).
With O=S(=O)(c1ccccc1)N1CCC2(CCN(Cc3ccccc3)CC2)CC1 the “activity, negative = inhibition” value was -3.37%.
In the case of O=S(=O)(c1cccc(C(F)(F)F)c1)N1CCC(c2cc(-c3cccc4ccccc34)n[nH]2)CC1, the AC50 was 7.08 µM (active).
CC(=O)c1sc(N)c(C(=O)OC(C)C)c1C was tested, and the AC50 was 1.58 µM (active).
In the case of CCCCCOc1ccc(OC(=O)c2ccncc2)cc1, the AC50 was 3.16 µM (active).
Cc1sc(NC(=O)c2ccco2)c(C(c2cccnc2)N2CCCC2)c1C (configuration not stated) was tested, and the AC50 was 11.2 µM (active).
In the case of COC(=O)C1=C(C)NC(C)=C(C(=O)OCCSc2ccccc2)[C@@H]1C, the AC50 was 0.2 µM (active).
With CC(C)(C)N(NC(=O)Nc1ccc(Cl)c(Cl)c1)C(=O)c1ccccc1 the AC50 was 1.26 µM (active).
In the case of CCN(CC)Cc1c(O)ccc2c(=O)c(Oc3ccccc3OC)coc12, the “activity, negative = inhibition” value was -9.67%.
In the case of Cl/C(=C\n1cncn1)c1ccc(Cl)cc1Cl, the “activity, negative = inhibition” value was -25%.
For CCOC(=O)[C@H](CCc1ccccc1)N[C@@H](C)C(=O)N1CCC[C@H]1C(=O)O, the “activity, negative = inhibition” value was 32.5% [at 25.6 µM].
With Cc1cc(C)c(S(=O)(=O)NNC(=O)C2CCN(Cc3ccccc3)CC2)c(C)c1 the “activity, negative = inhibition” value was -18.9%.
With C[C@H](CCC(=O)NCC(=O)O)[C@H]1CC[C@H]2[C@H]3[C@@H](C[C@@H](O)[C@]12C)[C@]1(C)CC[C@H](O)C[C@@H]1C[C@@H]3O the “activity, negative = inhibition” value was -2.13% [at 25.6 µM].
In the case of C=CCNc1sc(C(=O)c2ccccc2)c(N)c1C#N, the AC50 was 6.31 µM (active).
With CNc1nc(NCCOC23CC4CC(CC(C4)C2)C3)nc(OCC(F)(F)F)n1 the AC50 was 1.41 µM (active).
With Cc1ccccc1-c1ccc2ncnc(-n3ccnc3)c2c1 the AC50 was 2 µM (active).
For CN(C)c1ccc(NC(=O)CSc2nc(N)c(C(=O)Nc3ccc(N(C)C)cc3)s2)cc1, the AC50 was 11.2 µM (active).
With Cc1cc(C(=O)CSc2nnc(-c3ccccc3)o2)c(C)n1CC1COc2ccccc2O1 (configuration not stated) the AC50 was 1.12 µM (active).
With O=C(O)C1CCC(=O)N(C2CC2)C1c1ccccc1 (configuration not stated) the “activity, negative = inhibition” value was -8.66%.
CS(=O)(=O)N1CCC2(CC1)CN(c1ncccn1)C2 was tested, and the “activity, negative = inhibition” value was 13.9%.
In the case of Cc1noc(C)c1C(=O)N1CCC2(CCN(Cc3ccncc3)CC2)CC1, the “activity, negative = inhibition” value was -40.9%.
O=C1NCC2=C1C(c1ccc(Br)cc1)Nc1ccccc1N2 (configuration not stated) was tested, and the AC50 was 8.91 µM (active).
For O=C1C[C@H](c2ccccc2)[C@@H](c2ccc(Br)cc2)O1, the AC50 was 0.398 µM (active).
For Cc1ccc(SCC(=O)NNC(=O)C2CCCCC2)cc1, the “activity, negative = inhibition” value was -27.7%.
In the case of CC(=O)c1ccc(NC(=O)C2(c3ccccc3)CCOCC2)cc1, the AC50 was 14.1 µM (active).
In the case of O=C(CSc1nnnn1-c1ccccc1)NCc1cccs1, the AC50 was 0.891 µM (active).
For COC(=O)N1CCC2(CC1)CN(c1ccccc1)C2, the AC50 was 6.31 µM (active).
In the case of COc1ccc2[nH]cc(CCNc3cc(-c4ccccc4C)ncn3)c2c1, the AC50 was 7.94 µM (active).
With CCN(c1ccccc1)S(=O)(=O)c1ccc(NC(=S)NC(=O)c2ccc(Br)o2)cc1 the AC50 was 8.91 µM (active).
With CCCCCOC(=O)CSc1nnc(-c2ccccc2)c(=O)[nH]1 the AC50 was 8.91 µM (active).
In the case of COc1ccc(Nc2ncc(C(=O)N3CCN(Cc4ccccc4)CC3)c3ccccc23)cc1, the AC50 was 2 µM (active).
N#CCCn1c(=O)c(-c2cccs2)nc2cnc(OCc3ccccc3)nc21 was tested, and the “activity, negative = inhibition” value was -9.15%.
In the case of NC(=O)/C(=N\OC(=O)c1ccco1)c1nc(-c2ccc(Br)cc2)cs1, the AC50 was 20 µM (active).
N#C/C(=C/N1CCOCC1)c1ccccc1 was tested, and the AC50 was 4.47 µM (active).
With C[C@@]1(C(=O)O)NCCc2cc(O)c(O)cc21 the “activity, negative = inhibition” value was -18.6%.
Cc1cc(C=O)c(C)n1-c1ccc(NC2CCCC2)c([N+](=O)[O-])c1 was tested, and the AC50 was 6.31 µM (active).
For COn1c(-c2ccccc2)nc2c1CCc1nonc1-2, the AC50 was 15.8 µM (active).
In the case of Cc1ccc(-n2cnc(=O)c3cccnc32)cc1, the “activity, negative = inhibition” value was -15.1%.
COC(=O)[C@H]1C[C@@H]1[C@H](NC(=O)c1cnccn1)c1ccccc1 was tested, and the “activity, negative = inhibition” value was -34.9%.
COCCNc1ncnc2ccc(-c3ccoc3)cc12 was tested, and the AC50 was “inactive”.
N#Cc1c(-c2ccccc2)cc(C2CC2)nc1SCC(=O)c1cccs1 was tested, and the “activity, negative = inhibition” value was -14.7%.
CCOC(=O)NNc1nncc2ccccc12 was tested, and the “activity, negative = inhibition” value was -27.7% [at 25.6 µM].
With CN[C@H](CC(=O)O)C(=O)O the “activity, negative = inhibition” value was 10.2%.
In the case of COc1cc(CN2CCCCC2)cc2cc(C(=O)O)c(=O)oc12, the activity, negative = inhibition was 21% [at 11.4 µM].
Cn1cccc1/C=N/NC(=O)c1sc2ccccc2c1Cl was tested, and the AC50 was 7.94 µM (active).
In the case of Cc1ccc(-n2nnnc2-c2cnc3ccc(Cl)cc3c2-c2ccccc2)cc1, the AC50 was 7.94 µM (active).
In the case of O=C(COc1ccccc1C(=O)N/N=C\c1ccc(O)c(O)c1)N/N=C/c1ccc(O)c(O)c1, the AC50 was 15.8 µM (active).
With COc1cc(=O)n(C)c2c(OC[C@@H](O)C(C)(C)O)cccc12 the “activity, negative = inhibition” value was 37.7%.
In the case of CCN(CC)S(=O)(=O)c1cc(C(=O)Nc2ccncc2)ccc1Cl, the AC50 was 0.01 µM (active).
COc1ccc2[nH]cc(CCNc3cc(-c4cccnc4)ncn3)c2c1 was tested, and the AC50 was 25.1 µM (active).
In the case of Cc1cc(C)cc(N(C(=O)Cc2cccs2)C(C(=O)NC2CCCCC2)c2ccccn2)c1 (configuration not stated), the AC50 was 15.8 µM (active).
In the case of O=c1c([N+](=O)[O-])cc(C(F)(F)F)cn1Cc1c(Cl)cccc1Cl, the AC50 was 7.08 µM (active).
In the case of Cc1ccc(C(=O)N/N=C/c2sc(=O)n(Cc3cccc(C(=O)O)c3)c2Cl)cc1, the “activity, negative = inhibition” value was 7.1%.
With O=C(NNC(=O)c1cc2cc3ccccc3nc2s1)c1cccc(C(F)(F)F)c1 the “activity, negative = inhibition” value was -4.56%.
Work on c1ccc2c(c1)CCCc1cc(NCCN3CCOCC3)nnc1-2 yielded an activity, negative = inhibition of 38% [at 25.6 µM].
Molecule CCOc1ccccc1/C=C(\C#N)C(N)=O has an activity, negative = inhibition of -18.7% [at 11.4 µM].
O=S(=O)(c1ccccc1)N1CCC2(CC1)CN(c1ncccn1)C2 was tested, and the “activity, negative = inhibition” value was 15.6%.
In the case of CC(N)=O, the “activity, negative = inhibition” value was 18.4%.
With COC(=O)c1sccc1-c1ccc(C(=O)Nc2cccc(Cl)c2)o1 the AC50 was 3.16 µM (active).
CN1CCN(c2ncc3ncc(=O)n(-c4ccccc4)c3n2)CC1 was tested, and the “activity, negative = inhibition” value was 23.5%.
For O=C1C(C2=NC(C(=O)O)C3C(=O)N(c4ccc(Cl)cc4)C(=O)C23)=C(O)c2ccccc21 (configuration not stated), the “activity, negative = inhibition” value was 19.4%.
For COc1cc([N+](=O)[O-])ccc1NC(=O)CCCOc1cccc(C)c1, the AC50 was 3.98 µM (active).
In the case of CN(C)C(=O)N1CCCC(C(=O)NCCc2ccccc2)C1 (configuration not stated), the “activity, negative = inhibition” value was -25.2%.
CCn1cc(C(=O)O)c(=O)c2cnc(N3CCNCC3)nc21 showed an activity, negative = inhibition of 32.6% [at 25.6 µM].
COC(=O)CN(c1ccc(OC)cc1)S(=O)(=O)c1c(C)noc1C was tested, and the AC50 was 5.01 µM (active).
In the case of CCn1c(SCc2ccc(Cl)cc2Cl)nc2nc3c(cc2c1=O)CCCC3, the AC50 was 3.98 µM (active).
In the case of Cc1ccc(S(=O)(=O)N(CC(=O)NCCC2=CCCCC2)Cc2ccccc2F)cc1, the AC50 was 4.47 µM (active).
For CC(C(=O)Nc1ccccc1Sc1ccccc1)N(c1ccccc1)S(C)(=O)=O (configuration not stated), the AC50 was 4.47 µM (active).
With O=C1CC(NCCC2=CCCCC2)C(=O)N1c1cccc(Cl)c1Cl (configuration not stated) the AC50 was 4.47 µM (active).
With N#CCCn1c(=O)c(CCc2ccccc2)nc2cnc(Oc3cccc(Cl)c3)nc21 the AC50 was 6.31 µM (active).
For O=C(NC1CCCCC1)C(c1cccs1)N(Cc1cccs1)C(=O)c1ccco1 (configuration not stated), the AC50 was 1.58 µM (active).
Molecule CC(C)(N)C(=O)N[C@@H]1C(=O)N2[C@@H]1SC(C)(C)[C@H]2C(=O)O has an activity, negative = inhibition of 2.03% [at 11.4 µM].
In the case of COC(=O)[C@@H]1C[C@H]1[C@@H](NC(=O)c1cnccn1)c1ccccc1, the “activity, negative = inhibition” value was -35%.
With CCOC(=O)N1CCC(NC(=O)CSCc2cnn(-c3ccccc3)c2-n2cccc2)CC1 the AC50 was 5.01 µM (active).
In the case of CCOC(=O)C1(S(=O)(=O)c2ccccc2)CCN(Cc2ccccc2)CC1, the AC50 was 2.51 µM (active).
For CC(=O)Nc1ccc(S(=O)(=O)c2ccc(N)cc2)cc1, the AC50 was 15.8 µM (active).
In the case of Cc1ccc(N=Nc2c(N)[nH]n3c(=O)c4c(nc23)CCCC4)cc1, the AC50 was 25.1 µM (active).
In the case of Cc1ccccc1NC(=O)C(C)c1cccc(C(=O)c2ccccc2)c1 (configuration not stated), the AC50 was 1.26 µM (active).
For Cc1cc(NC(=O)CCCC(=O)OCC(F)(F)C(F)F)cc(C)c1C(=O)O, the “activity, negative = inhibition” value was -60.4%.
COc1ncnc(NS(=O)(=O)c2ccc(N)cc2)c1OC was tested, and the activity, negative = inhibition was -33.9% [at 25.6 µM].
Molecule CO/N=C\[C@@H](OC)[C@H](C)/C=C\CC(=O)OC has an activity, negative = inhibition of -12.9% [at 11.4 µM].
Work on O=C(O)[C@@H]1CCCNC1 yielded an activity, negative = inhibition of -17.7% [at 25.6 µM].
With Cc1noc(C)c1-c1cncnc1NCc1ccccc1 the “activity, negative = inhibition” value was -36.3%.
